# Laboratory results taken from ChEMBL document CHEMBL1157539, “Thousands of chemical starting points for antimalarial lead identification” (Nature, 2010).
# In all, about 13,000 compounds were measured (“IFI”: median about 4, highest 2% from about 17 on). The full list was thinned out, with the highest values kept by preference.
# Assay: GSK_TCMDC: Inhibition Frequency Index (IFI). The number of non-kinase HTS assays where a compound showed > 50 % inhibition, expressed as a percentage of the number of such assays in which the compound was tested
# Format: functional
row,Compound,IFI
1,N#Cc1ccc(N2CCN(Cc3ccc(-c4ccc(-c5nc6cc(C(F)(F)F)ccc6[nH]5)cc4)cc3)CC2)nc1,3.96%
2,COc1ccc(-c2nccc(NC(=N)NCc3ccccc3)n2)cc1,10.7%
3,COc1ccc2c(=NN=C(C)c3ccccn3)cc(C)[nH]c2c1,4.96%
4,N#Cc1ccc(-c2ccc(C(=O)NCCCCN3CCC(c4ccc5c(c4OCC(N)=O)CCCC5)CC3)cc2)cc1,3.54%
5,COc1cc2nc(N3CCC(CNC(=O)c4ccc(-c5ccc(C#N)cc5C)cc4)CC3)nc(N)c2cc1OC,6.31%
6,CCN(CC)CCCCCNc1c2ccc(Cl)cc2nc2ccc(OC)cc12,8.03%
7,CN1CCN(c2nc(NCCc3ccc(O)cc3)nc(NCc3ccccc3-c3ccc(C(F)(F)F)cc3)n2)CC1,11.8%
8,COc1cc2s/c(=N\C(=O)c3cccc([N+](=O)[O-])c3)n(C)c2cc1OC,1.72%
9,CN(C)CCN(Cc1ccc(-c2ccc(CNCCc3ccccc3)cc2)nc1)C(=O)CCC1CCCC1,8.33%
10,COc1ccccc1-c1cccc(-c2cccc(NC(=O)c3ccc([N+](=O)[O-])o3)c2)n1,11.9%
11,N=C1N=C(N)NC2(CCCCC2)N1OCCOc1ccc(Cc2ccccc2)cc1,27.6%
12,CCOC(=O)c1c(CNc2ccncc2)n(C)c2cc(Br)c(OC(C)=O)cc12,0.74%
13,CN1CCC(NCc2ccc(-c3cccc(-c4nc5ccccc5[nH]4)c3)cc2)CC1,4.76%
14,Cc1[nH]c(C)c(-c2ccc(OCCSc3ccncc3)cc2)c(=O)c1Br,3.7%
15,CC(C)(C)NS(=O)(=O)c1cc(C(=O)N2CCC(CCN3CCC(C(=O)c4ccc(F)cc4)CC3)(c3cccc(F)c3)CC2)c(Cl)cc1F,3.55%
16,CCNc1cc(C)nc(Nc2ccc(NS(=O)(=O)c3ccccc3)cc2)n1,20.4%
17,OCC1CCN(Cc2cccc(-c3cccc(-c4nc5cc(C(F)(F)F)ccc5[nH]4)c3)c2)CC1,5.83%
18,Cc1[nH]c(C)c(-c2ccc(Oc3ccccc3)cc2)c(=O)c1Br,6.11%
19,CC(C)(C)c1ccc(C(=O)Nc2ccc3nc4c(c(N)c3c2)CCCC4)cc1,4.9%
20,COc1ccc(CCNCCCCCNCCCc2ccc(Cl)cc2)cc1OC,2.8%

row,Compound,IFI
1,Cc1ccc(C)c(NC(=O)Nc2ccc(C)c(-c3ccc(C(=O)Nc4ccncc4)cc3)c2)c1,14.1%
2,Nc1nc(N)c2c(ccc3c2ccn3Cc2ccc3c(c2)OCO3)n1,6.67%
3,Cc1cc(Nc2ccc(O)cc2)nc2cc(O)ccc12,3.85%
4,Cc1ccc2[nH]c(-c3cc(-c4ccc(CO)cc4)cnc3N)nc2c1,5.51%
5,Oc1ccc(CCNc2nc(NCc3ccccc3-c3ccc(F)cc3)nc(N3CCNCC3)n2)cc1,13.6%
6,O=C(Nc1ccc(C(F)(F)F)cc1)c1cc(Cl)cc2nc(C(F)(F)F)[nH]c12,23.4%
7,C=CCOC(=O)N1CCC(CNCc2cccc(-c3ccc(-c4nc5cccc(C)c5[nH]4)s3)c2)C1 (stereo not given),3.81%
8,CC(C)(C)c1ccc(NC(=O)c2ccc(CN3CCCN(Cc4cccc(Cl)c4)CC3)cc2)cc1,17.2%
9,O=C(Nc1ccccc1)N(Cc1ccc(-c2ccc(CNC3CCCC3)cc2)cc1)C1CCN(Cc2ccccc2)CC1,4.9%
10,NC1=NC2(CCCCC2)N(OCCCCCCCCNc2nc(N)nc(N)n2)C(N)=N1,1.44%
11,O=C(NCC1CCC(CNCCc2ccccc2)CC1)Nc1ccc(Cl)c(Cl)c1 (stereo not given),0.72%
12,O=C(NC1CCC(N2CCN(c3cccc(C(F)(F)F)c3)CC2)CC1)c1cc2ccccc2[nH]1 (stereo not given),17.6%
13,CCN(CC)CCCN(CCCN(CC)CC)c1cc(C)nc(Nc2ccc3cc(Br)ccc3c2)n1,4.35%
14,Oc1ccc(CCNc2nc(NCc3ccccc3Oc3ccc(C(F)(F)F)cc3)nc(N3CCNCC3)n2)cc1,20%
15,Nc1nccc2ccc(-c3ccc(OCc4ccccc4)cc3)cc12,19.1%
16,CCCCCCC(N)c1ccc(OCCCOc2ccc(C(N)CCCCCC)cc2)cc1 (stereo not given),24.5%
17,COc1ccc(-c2cc(C(=O)N[C@@H](CC3CCCCC3)C(=O)NCCN3CCCC3)ccc2O)cc1,3.45%
18,CCOc1cc(N)c2nc3ccc([N+](=O)[O-])cc3cc2c1,6.47%
19,COc1ccc(-c2cnc3ccc(NCCCO)nn23)cc1OC,6.77%
20,CC(C)COc1ccc(Cl)cc1Cc1ccc(-c2nc3cc(CCN(C)C)ccc3[nH]2)o1,16%

row,Compound,IFI
1,CC1(C)NC(N)=NC(=N)N1OCCCSc1ccccc1,2.26%
2,COc1ccccc1NC(=O)Nc1cccc(-c2cccc(-c3nc4cccc(C)c4[nH]3)c2)c1,3.03%
3,Cc1cc(=NN=Cc2ccc(Cl)cc2)c2ccccc2[nH]1,0.7%
4,O=C(c1cc(C(=O)NC2CCCCC2)c(=O)n(C2CCCCC2)c1)c1cc(F)ccc1O,19.4%
5,CC1(CCc2ccccc2)N=C(N)N(Cc2ccccc2)C(=O)C1c1ccc(Cl)c(Cl)c1 (stereo not given),19.2%
6,C[C@H](Cc1ccc(OCCCCCCOc2ccc(C[C@@H](C)NC(=O)[C@H](O)c3cccc(Cl)c3)cc2)cc1)NC[C@H](O)c1cccc(Cl)c1,11.3%
7,CN1CCN(Cc2ccc(-c3ccc4ncnc(Nc5ccc(OCc6ccccc6)cc5)c4c3)o2)CC1,6.98%
8,CCCCOc1c(CNCCCCCCNCc2ccc3ccccc3c2OCCCC)ccc2ccccc12,16.6%
9,CC(C)(CNCc1cccc(Oc2cccc(C(F)(F)F)c2)c1)c1nc(-c2ccnc(N)n2)c(-c2ccc(Cl)c(O)c2)[nH]1,4.35%
10,FC(F)(F)c1cccc(Nc2nc3ccccc3nc2Nc2cccc(C(F)(F)F)c2)c1,10%
11,CCCCCCCNCc1c(O)ccc2c(CNCCCCCCC)c(O)ccc12,13.6%
12,CC1CC1C(=O)NC1CCN(CC2(c3ccccc3)CCCCC2)CC1 (stereo not given),6.38%
13,CCCCCCCn1c(=N)n(CC(O)c2ccc(Cl)c(Cl)c2)c2ccccc21 (stereo not given),17.6%
14,Nc1nccc2ccc(-c3ccncc3)cc12,3%
15,CN1CCN(c2ccc3[nH]c(-c4ccc(Cc5cc(Cl)ccc5OCc5ccccc5)o4)nc3c2)CC1,24.7%
16,O=C(NC(Nc1ccc([N+](=O)[O-])cc1)C(Cl)(Cl)Cl)c1ccc(Cl)cc1 (stereo not given),19.9%
17,CCN(CCCN1CCCCC1)c1cc(C)nc(Nc2ccc(C(C)C)cc2)n1,10.3%
18,CCN(CCCN1CCCCC1)c1cc(C)nc(Nc2ccc(C)cc2)n1,2.56%
19,CC(=O)Nc1ccc(C(=O)Nc2cccc(-c3cccc(-c4nc5cc(C(F)(F)F)ccc5[nH]4)c3)c2)cn1,3.7%
20,CCCOc1c(CCNCCCCNCCc2ccc3ccccc3c2OCCC)ccc2ccccc12,14.7%
